# Screening results deposited in PubChem by several laboratories.
# PGE2 EP2 inh = inhibitors of human EP2 prostaglandin E2 receptor | P43116 | 0.52% of 260,000 active | inhibition, % at 25 µM | C6 glioma cells expressing human EP2, cAMP TR-FRET; cells stimulated with saturating PGE2;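 active means percent inhibition above 40 after rounding to a whole number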;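 further: rat C6 glioma host cells with rolipram phosphodiesterase inhibitor present; the protocol text gives 20 µM as final concentration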
# Target sequence (P43116 whole entry, looked up): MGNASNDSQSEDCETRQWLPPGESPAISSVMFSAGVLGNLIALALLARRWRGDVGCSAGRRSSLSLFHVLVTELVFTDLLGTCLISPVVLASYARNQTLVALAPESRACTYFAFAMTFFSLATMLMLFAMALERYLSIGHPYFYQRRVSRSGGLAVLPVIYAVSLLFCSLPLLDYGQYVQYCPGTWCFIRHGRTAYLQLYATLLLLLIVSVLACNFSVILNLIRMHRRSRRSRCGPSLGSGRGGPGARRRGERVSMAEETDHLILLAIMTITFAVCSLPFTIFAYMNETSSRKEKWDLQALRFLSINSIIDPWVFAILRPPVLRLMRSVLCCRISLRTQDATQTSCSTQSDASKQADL
# SKN-1 inh = blocks SKN-1 activity in C. elegans | C. elegans VP596 Pgst-4::GFP/RFP ratio, acrylamide-induced, 24 h | inhibition, % at 21.8 µM | 0.49% of 360,000 active;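 active means interference check ratio from 0.5 to 1.5 plus GFP to RFP signal ratio inhibition reaching or exceeding a fixed threshold, cut at about 30% in these data, passing the limit was not always enough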
# PG9 binder = binds the HIV-1 gp120 antibody PG9 | 0.43% of 360,000 active | inhibition, % at 6.7 µM | TR-FRET gp120-PG9 antibody binding | AID 624416; in the data active means inhibition above about 8.5%
# NR1D1 modulator = modulators of human Rev-erb alpha DNA binding; P20393; Rev-erbα–FITC-DNA binding, fluorescence polarization, 90 min; activity, % at 10 µM; 0.79% of 370,000 active;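 active means activity above about 14%, limit read from the data; passing the limit was not always enough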
# RAM inhibit = inhibitors of the yeast RAM network. AID 868. inhibition, % at 50 µM. 1.8% of 190,000 active. S. cerevisiae dse1pr::URA3 reporter, 5-FOA growth OD615, 2 d; analog-sensitive cbk1-as2 kinase mutant strain;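 active means inhibition above a set limit, 3 SD over mean compound inhibition, cut at about 8.4% in these data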;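 further: inhibition rescues growth on 5-FOA so higher OD means more RAM inhibition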
# EP2 mod = modulators of human EP2 prostaglandin E2 receptor; P43116; EP2-expressing cells, cAMP HTRF FRET, PGE2 co-stimulation; induction, % at 25 µM; 0.83% of 260,000 active; AID 940;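 active means compounds whose cAMP rise, as percent of the full-agonist control response, exceeds 60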;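 further: rat C6 glioma line stably carrying human EP2 under a CMV promoter; the protocol text gives 20 µM as final concentration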
# NR1D1 mod conf = confirmation of modulators of human Rev-erb alpha DNA binding | shares compounds with NR1D1 modulator | Rev-erb alpha FITC-DNA binding, fluorescence polarization, 90 min | activation, % at 25 µM | 61% of 3,000 active | AID 1259319;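 active means activation at or above a set limit, or at least 3 SD above the negative control mean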
# RORg DNA counter = counter-screen for Rev-erb alpha modulators: RORgamma DNA binding | IC50, µM | 8% of 910 active | shares compounds with NR1D1 modulator | purified RORgamma protein-FITC-DNA binding, fluorescence polarization | AID 1259320;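 active means Compounds whose fitted half-maximal concentration for disrupting protein-DNA binding is below 10 micromolar; the record names Rev-erb in its text, so the target is in doubt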
# A number is an active result; 0 = inactive; - = no result shown. Sampled rows, rich in hits. Any-hit rate of the full collection: about 2.9%.
SMILES,PGE2 EP2 inh,SKN-1 inh,PG9 binder,NR1D1 modulator,RAM inhibit,EP2 mod,NR1D1 mod conf,others
Cc1ccc(C(=O)n2ccc3ccc(-c4ccc5ccn(Cc6ccc(C#N)cc6)c5c4)cc32)cc1,-,-,-,40,-,-,14,
COc1ccc(S(=O)(=O)N2CCSC2c2ccco2)cc1 (stereo not drawn),0,-,-,-,-,0,-,
CCOC(=O)Cn1c(=NC(=O)c2cccs2)sc2cc(C(=O)OC)ccc21,0,0,0,85,0,0,75,RORg DNA counter=0
COc1ccccc1C(=O)Nc1nnc(-c2ccc(F)cc2)s1,-,0,0,36,-,-,39,RORg DNA counter=0
O=C1NC2(CCN(C(=O)C3(c4ccc(Cl)cc4)CCC3)CC2)Oc2ccccc21,0,-,-,-,-,0,-,
CCCCOc1ccc(C(=O)n2ccc3ccc(-c4ccc5ccn(Cc6cccc(C(=O)OC)c6)c5c4)cc32)cc1,-,-,-,37,-,-,21,
COc1cccc(-c2cc(=O)c3cc(NC(=O)c4ccccc4)ccc3[nH]2)c1,0,0,0,26,0,0,0,
COC(=O)c1ccccc1NC(=O)CSCC(=O)Nc1ccccc1,0,0,0,0,0,0,-,
CCOC(=O)c1cc(-c2ccc(Cl)cc2)nc2c1c(=O)[nH]c(=O)n2CCOC,0,0,0,0,0,0,-,
COc1ccc(C2=NN(C(=O)CSc3ncccn3)C(c3cccc(OC)c3OC)C2)cc1 (stereo not drawn),0,0,0,38.9,0,0,33.0,RORg DNA counter=0
CCn1c(SCC(=O)Nc2ccc(C(C)=O)cc2)nc2nc3c(cc2c1=O)CCCC3,0,0,0,17,0,0,0,
S=c1nc(SCc2ccccc2)[nH]c2ccccc12,0,0,0,29,0,0,0,
O=C(Nc1ccccc1N1CCOCC1)C1(c2ccc(Cl)cc2)CCC1,0,0,0,20,9.2,0,0,
CCOC(=O)c1ccc2c(c1)sc(=NC(=O)c1ccco1)n2CCOC,0,0,0,35,0,0,25,
Cc1ccc2occ(CN3CCc4c(nc(N5CCCC(C)C5)[nH]c4=O)C3)c(=O)c2c1 (stereo not drawn),-,-,-,-,-,0,-,
Cc1ccc(C)c(NC(=O)CSc2nc(C)cc(C)c2C#N)c1,0,0,0,38,0,0,25,
O=C1c2cccc3cccc(c23)C(=O)N1OS(=O)(=O)c1ccc(Cl)cc1,0,0,0,22,0,0,0,
Cc1cc(C)c2cc(CN(Cc3cccnc3)S(=O)(=O)c3cccc4nsnc34)c(=O)[nH]c2c1,0,-,-,-,-,0,-,
CCCOc1ccc(C(=O)Nc2nccs2)cc1,0,-,-,-,-,0,-,
CCCCCCn1c(N2CCN(c3ccccc3)CC2)nc2c1c(=O)[nH]c(=O)n2C,0,0,0,0,0,0,-,
N#Cc1cc2cc3c(cc2nc1SCC(=O)N1CCOCC1)OCCO3,-,0,0,17,-,-,0,
CC1CCc2sc(C(=O)Nc3nnc(SCc4ccc(F)cc4)s3)cc2C1 (stereo not drawn),0,0,0,29.6,0,0,0,
O=C1C2C3C=CC(C3)C2C(=O)N1c1cccc(-c2nc3ccccc3o2)c1 (stereo not drawn),0,0,0,28.6,0,0,0,
CC(C)(C)c1ccc(O)c(CN(Cc2c(O)ccc3ccccc23)C2CCCCC2)c1,0,-,-,-,-,0,-,
COCCNC(=S)N(Cc1cc2cc(C)ccc2n2nnnc12)C1CCCC1,0,0,0,54,0,0,22,
SMILES,PGE2 EP2 inh,SKN-1 inh,PG9 binder,NR1D1 modulator,RAM inhibit,EP2 mod,NR1D1 mod conf,others
COc1ccccc1C(=O)COC(=O)Cn1[nH]c(=O)c2ccccc2c1=O,-,0,0,22,-,-,0,
O=C1c2cccc3c(N4CCCCC4)ccc(c23)C(=O)N1c1ccccc1O,0,0,0,27,0,0,33,RORg DNA counter=0
Cc1ccc2nc(SCC(=O)N3N=C(c4cccs4)CC3c3ccc(F)cc3)nc(=O)n2c1 (stereo not drawn),-,0,0,0,-,-,-,
CC(NC(=O)CSc1nc(-c2ccco2)cc(C(F)(F)F)n1)c1ccccc1 (stereo not drawn),0,-,-,-,-,0,-,
Cc1nn(CC(=O)N(C)CCc2ccccn2)c(=O)c2cc3occc3n12,0,-,-,-,-,0,-,
O=C(N=c1ccn(-c2nc3ccccc3nc2NS(=O)(=O)c2ccc(Cl)cc2)cc1)c1cccs1,47.9,0,0,91.2,-,0,33.5,RORg DNA counter=0
Cc1ncc(-c2ccncc2)c(C2CCCN(C(=O)c3ccc4c(c3)OCO4)C2)n1 (stereo not drawn),-,-,-,-,-,0,-,
